About 11,000 (3.5%) of roughly 310,000 compounds were called active. About 4% were inconclusive and are not listed. Shown is part of a subset that was picked to be rich in actives. Unmarked numbers belong to inactive results. The call rests on the fitted dose curve; in most records, active means well fitted inhibition curve with a large enough effect; inconclusive means small, poorly fitted or top-dose-only effect, or another doubt; inactive means no such curve, though single readings can be large or run the other way.
Potency means the concentration at half of the fitted maximal effect.

The target of this assay is 4'-phosphopantetheinyl transferase ffp (Bacillus subtilis) (UniProt Q9F4F7). The assay is described as follows: qHTS Assay for Inhibitors of Bacillus subtilis Sfp phosphopantetheinyl transferase (PPTase).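 Further: the enzyme is Sfp with the accession as filed and its product quenches rhodamine fluorescence.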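 On largest response in the series, negative = inhibition: 0% = enzyme reaction without inhibitor and -100% = no enzyme wells.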 Conditions: Biochemical Sfp PPTase activity. The method, boiled down: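 After 15 min at room temperature with compound, 15 nM Sfp received 5 uM rhodamine-CoA plus 12.5 uM BHQ-2-ybbR (50 mM Hepes pH 7.6, 10 mM MgCl2). Rate came from the fluorescence difference over 30 min, ex 525/em 598 nm.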
In general terms: Quantitative high-throughput screening tests each substance at several concentrations.
Take `c1csc(-c2cn3c(n2)SCC3)c1`: the Potency is 79.4 µM (active).
On to `Cn1c(CNC(=O)c2ccccc2F)nnc1SCc1ccc(F)cc1`, for which the largest response in the series, negative = inhibition is -14.5%.
With `Cc1cc(-c2ccc(S(=O)(=O)N3CCN(c4cccc(C(F)(F)F)c4)CC3)s2)on1`, the largest response in the series, negative = inhibition was 8.41%.
Turning to `C[C@H]1Cc2c(COc3ccccc3)nc3c(c2CO1)CN(C(=O)NCc1ccco1)CC3`, the largest response in the series, negative = inhibition is 2.41%.
On the same count and under the same terms, with `Cc1ccc2nc(Nc3ncc4c(n3)CC(C)(C)CC4=O)nc(C)c2c1` the figure was 4.59%.
As for `O=C(CN1C(=O)COc2ccc(Cl)cc21)Nc1ccc(N2CCOCC2)cc1`, the largest response in the series, negative = inhibition was 9.73%.
On the same count and under the same terms, with `Cn1cc[n+](C)c1COc1ccc(C=O)cc1` the figure was 12%; with `O=C(Cc1ccc(Br)cc1)NCCN1CCOCC1`, 14.6%; with `COc1ccc(-c2nc(SCC(=O)N3CCOCC3)n[nH]2)cc1`, 18.2%.
`Cn1c(=O)c([N+](=O)[O-])c(Oc2ccccc2)c2ccccc21`: the Potency was 20 µM (active).
With `COc1cccc(S(=O)(=O)NCc2ccc(C(=O)NCc3ccccn3)cc2)c1`, the largest response in the series, negative = inhibition was 12.9%.
Still for that read-out and setting: with `COc1ccc(S(=O)(=O)/N=C2\C=C(NS(=O)(=O)c3ccccc3)C(=O)c3ccccc32)cc1` the figure was -20.9%; with `CCc1ccc(Oc2coc3cc(O)ccc3c2=O)cc1`, 12.7%.
Regarding `CC(C)(C)c1ccc(C(CC(=O)O)NS(=O)(=O)Cc2ccccc2)cc1` (stereo not given), the largest response in the series, negative = inhibition is -0.492%.
Take `COc1ccc(C(CCN2CCOCC2)c2c(OC)cc(OC)c3c2OC(=O)CC3c2ccc(OC)cc2)cc1` (stereo not given): the largest response in the series, negative = inhibition is -11.3%.
Same read-out and setting: with `CCC(c1nnnn1Cc1ccccc1)N(Cc1cc2cc(OC)ccc2[nH]c1=O)CC1CCCO1` (stereo not given) the figure was -86%.
The same measure, in the same setting: with `CC(C)C(=O)Nc1ccc(C(=O)NNC(=O)c2cccs2)cc1` the figure was -14.7%.
Regarding `Fc1ccc(/C=N/n2c(COc3ccccc3)n[nH]c2=S)cc1`, the Potency is 56.2 µM (active).
For the compound `C=CS(=O)c1sc(Cl)c(N2CCOCC2)c1[N+](=O)[O-]` (stereo not given), the Potency is 10 µM (active).
Still for that read-out and setting: the figure for `CSc1c(SCc2ccccc2)cnn(Cc2ccccc2)c1=O` is 44.7 µM (active).
For the compound `Cc1ccc(OCC(=O)Nc2nnc(-c3ccco3)s2)cc1`, the Potency is 79.4 µM (active).
For `O=C(CC1SC(=Nc2ccccc2)N(Cc2ccccn2)C1=O)Nc1cccc(Cl)c1` (stereo not given), the Potency was 44.7 µM (active).
Turning to `O=S(=O)(c1ccccc1)c1nc(-c2ccccc2)oc1NCCCN1CCOCC1`, the largest response in the series, negative = inhibition is 11.1%.
Still for that read-out and setting: with `Cc1ccc(OCCCC(=O)Nc2ccc(S(=O)(=O)Nc3cc(C)nc(C)n3)cc2)cc1` the figure was 5.46%.
As to `COc1ccccc1NC(=O)C(C)OC(=O)CC1CCCC1` (stereo not given), the largest response in the series, negative = inhibition is 16.2%.
Regarding `Nc1nnnn1CC(=O)N/N=C/c1ccc(-c2cccc(Cl)c2)o1`, the Potency is 25.1 µM (active).
With `COc1cc(OC)cc(-c2nc3nc(C)c(CCC(=O)NCc4ccco4)c(C)n3n2)c1`, the largest response in the series, negative = inhibition is 8.97%.
`Cc1ccc(NC(=O)CCC(=O)c2ccc(Br)cc2)cc1`: the largest response in the series, negative = inhibition is 11.8%.
Consider `CC(=O)Nc1ccc(NC(=O)COc2ccc(-c3ccccc3)cc2)cc1`, for which the largest response in the series, negative = inhibition was 13.3%.
Still for that read-out and setting: the figure for `O=C(Cc1ccc(F)cc1)N/N=C/c1ccc2c(c1)OCO2` is 18.6%; for `O=C(Nc1ccnn1C1CCN(Cc2cccc(OCCO)c2)CC1)C1CCCC1` it is -0.971%.
Take `CC(=O)Nc1cccc(C(=O)OCN2C(=O)c3ccccc3C2=O)c1`: the largest response in the series, negative = inhibition was 7.23%.
As to `CCOc1ccc(OCC)c(-c2c(=O)n(OCc3ccc(Cl)cc3)c3ccccc3[n+]2[O-])c1`, the Potency was 100 µM (active).
As to `CCc1c(C)sc(NC(=O)c2cccs2)c1C(N)=O`, the Potency was 14.1 µM (active).
As to `CC1=C(C(=O)NC2CC(C)(C)Cc3c2cnn3-c2ccc(C)cc2)OCCO1` (stereo not given), the largest response in the series, negative = inhibition is 15.5%.
On the same count and under the same terms, the figure for `c1ccc(-c2cc(-c3ccccc3)[nH]n2)cc1` is 4.07%; for `O=C(COc1nsnc1N1CCOCC1)Nc1ccccc1Cl` it is 10.1%.
For `Cc1cc(Cl)ccc1OCCCC(=O)Nc1cccc(-n2cnnn2)c1`, the largest response in the series, negative = inhibition is 1.31%.
Same read-out and setting: with `Cc1cc(NC(=O)CSc2nc3c(cc2C#N)CCCCC3)no1` the figure was 15.4%; with `c1ccc(NCc2cccc3ccccc23)nc1`, -7.37%; with `O=C(CSc1nncs1)NC1CCCc2ccccc21` (stereo not given), 15.6%.
On the same count and under the same terms, the figure for `Cn1c(SCC(=O)N2CCCC2)nnc1-c1ccc2c(c1)OCO2` is 8.6%.
With `O=C(NCC(=O)N1CCC2(CC1)NCCc1[nH]cnc12)c1ccc(Br)cc1`, the largest response in the series, negative = inhibition was 9.84%.
Take `CCOC(=O)CSc1nnc(-c2ccco2)n1C`: the largest response in the series, negative = inhibition is -9.26%.
`O=C(N/N=C/c1ccccn1)c1cccnc1`: the Potency is 2 µM (active).

The values are drawn from PubChem BioAssay AID1490 (National Center for Advancing Translational Sciences (NCATS), 2009).
